# According to PubChem BioAssay (EPA / NIEHS):
# Results filed as inconclusive are left out. Active and inactive are the calls of the source. How the source made its calls: active means hit-call score of the fitted dose curve at least 0.9, where 1 is the maximum; inconclusive means response in the unintended direction; inactive means score below 0.9.
# What was measured:
# [1] = test system: rat Monoamine Oxidase, MAO-A, Central (MAOAC), gene 29253; experiment: NVS_ENZ_rMAOAC: NovaScreen (NVS) Enzymatic Assay for rat Monoamine Oxidase, MAO-A, Central (MAOAC) (AID 2283243);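 further: potency refers to inhibition seen as signal drop below DMSO baseline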
# How it was run: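 Rat brain tissue extract used as enzyme source in a cell-free radiometric assay, read by scintillation counting 1.5 hours after dosing. Loss of signal relative to DMSO baseline scored; primary screen at 25 uM in duplicate, actives followed up in concentration series.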
# [2] = test system: bovine Histamine 1 Receptor (H1), gene 281231; experiment: NVS_GPCR_bH1: NovaScreen (NVS) G Protein-Coupled Receptor Assay for bovine Histamine 1 Receptor (H1) (AID 2283246)
# How it was run: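 Radioligand displacement on bovine cerebellar membranes, 1 h after dosing, filter-based scintillation read-out; loss of signal vs DMSO. Duplicate single-concentration screen at 25 uM, then concentration-response up to 50 uM for hits.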
# [3] = molecular target: rat Monoamine Oxidase, MAO-B, Central (MAOBC), Maob (gene 25750) (UniProt P19643); experiment: NVS_ENZ_rMAOBC: NovaScreen (NVS) Enzymatic Assay for rat Monoamine Oxidase, MAO-B, Central (MAOBC) (AID 2283238)
# Chain of rat Monoamine Oxidase, MAO-B, Central (MAOBC), Maob (gene 25750) (P19643 whole entry, looked up): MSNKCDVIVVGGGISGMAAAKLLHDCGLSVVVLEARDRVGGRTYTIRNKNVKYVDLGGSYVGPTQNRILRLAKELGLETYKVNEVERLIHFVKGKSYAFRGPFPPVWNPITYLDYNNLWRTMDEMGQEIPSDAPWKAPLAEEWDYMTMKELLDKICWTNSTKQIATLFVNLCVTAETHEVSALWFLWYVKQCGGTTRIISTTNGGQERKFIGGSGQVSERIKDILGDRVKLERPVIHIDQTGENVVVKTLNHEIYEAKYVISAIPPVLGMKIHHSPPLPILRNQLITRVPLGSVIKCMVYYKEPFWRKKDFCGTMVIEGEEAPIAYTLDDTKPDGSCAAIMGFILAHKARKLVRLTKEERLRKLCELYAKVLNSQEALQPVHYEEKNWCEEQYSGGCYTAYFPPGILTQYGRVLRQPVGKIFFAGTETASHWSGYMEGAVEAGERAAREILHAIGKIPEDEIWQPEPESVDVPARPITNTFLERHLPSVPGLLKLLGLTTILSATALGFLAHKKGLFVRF
# How it was run: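 MAO-B activity in rat brain tissue preparation, cell-free, measured radiometrically by scintillation counting 1.17 h after dosing. Screened in duplicate at 25 uM; actives then in concentration-response up to 50 uM. Loss of signal versus DMSO scored.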
# [4] = test system: bovine Angiotensin II Receptor Type 2 (AT2), gene 407157; experiment: NVS_GPCR_bAT2: NovaScreen (NVS) G Protein-Coupled Receptor Assay for bovine Angiotensin II Receptor Type 2 (AT2) (AID 2283240)
# How it was run: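 Radioligand displacement on bovine cerebellar membranes, 1 hour incubation, filter-based scintillation counting; loss of signal vs DMSO. Duplicate single-point screen at 25 uM, then concentration-response to 50 uM maximum.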
# [5] = NVS_GPCR_bNPY_NonSelective: NovaScreen (NVS) G Protein-Coupled Receptor Assay for bovine Neuropeptide Y (NPY) Receptor, Non-selective Binding (AID 2283245)
# How it was run: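 Bovine hippocampal membranes incubated 1 hour with radioligand and test chemical. Bound ligand measured by filter-based scintillation counting. Single-concentration screen at 25 uM in duplicate, then concentration-response up to 50 uM.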
# [6] = molecular target: human Serotonin, 5-Hydroxytryptamine Receptor 2A (5HT2A), HTR2A (gene 3356) (UniProt P28223); experiment: NVS_GPCR_h5HT2A: NovaScreen (NVS) G Protein-Coupled Receptor Assay for human Serotonin, 5-Hydroxytryptamine Receptor 2A (5HT2A) (AID 2283249)
# How it was run: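 Human cortex membranes, cell-free radioligand binding; filter-based scintillation read 1.5 h after dosing. Duplicate screen at 25 uM first; displacement of specific binding (loss of signal) versus DMSO.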
# [7] = molecular target: human Serotonin, 5-Hydroxytryptamine Receptor 5A (5HT5A), HTR5A (gene 3361) (UniProt P47898); experiment: NVS_GPCR_h5HT5A: NovaScreen (NVS) G Protein-Coupled Receptor Assay for human Serotonin, 5-Hydroxytryptamine Receptor 5A (5HT5A) (AID 2283251)
# Chain of human Serotonin, 5-Hydroxytryptamine Receptor 5A (5HT5A), HTR5A (gene 3361) (P47898 whole entry, looked up): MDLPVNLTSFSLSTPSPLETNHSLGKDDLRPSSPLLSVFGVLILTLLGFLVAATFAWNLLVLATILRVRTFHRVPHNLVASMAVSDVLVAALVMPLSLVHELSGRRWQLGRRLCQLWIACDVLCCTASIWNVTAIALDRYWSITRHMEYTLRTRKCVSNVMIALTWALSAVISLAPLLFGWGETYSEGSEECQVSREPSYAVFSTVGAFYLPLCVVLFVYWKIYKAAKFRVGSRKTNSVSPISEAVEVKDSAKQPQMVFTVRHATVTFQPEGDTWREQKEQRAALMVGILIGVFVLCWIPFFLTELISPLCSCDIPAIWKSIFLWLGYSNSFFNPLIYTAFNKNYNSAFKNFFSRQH
# How it was run: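 Cell-free radioligand displacement binding on HEK293-derived membrane protein, 1 h incubation, filter-based scintillation counting. Primary screen in duplicate at 25 uM, actives followed in concentration series; loss of signal fitted versus DMSO.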
# [8] = molecular target: guinea pig Opioid, Kappa 1 Receptor (OpiateK), OPRK1 (gene 100135587) (UniProt P41144); experiment: NVS_GPCR_gOpiateK: NovaScreen (NVS) G Protein-Coupled Receptor Assay for guinea pig Opioid, Kappa 1 Receptor (OpiateK) (AID 2283252);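 further: radioligand displacement from kappa opioid receptor in guinea pig cerebellar membranes; active means reduced radioligand binding relative to DMSO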
# Chain of guinea pig Opioid, Kappa 1 Receptor (OpiateK), OPRK1 (gene 100135587) (P41144 whole entry, looked up): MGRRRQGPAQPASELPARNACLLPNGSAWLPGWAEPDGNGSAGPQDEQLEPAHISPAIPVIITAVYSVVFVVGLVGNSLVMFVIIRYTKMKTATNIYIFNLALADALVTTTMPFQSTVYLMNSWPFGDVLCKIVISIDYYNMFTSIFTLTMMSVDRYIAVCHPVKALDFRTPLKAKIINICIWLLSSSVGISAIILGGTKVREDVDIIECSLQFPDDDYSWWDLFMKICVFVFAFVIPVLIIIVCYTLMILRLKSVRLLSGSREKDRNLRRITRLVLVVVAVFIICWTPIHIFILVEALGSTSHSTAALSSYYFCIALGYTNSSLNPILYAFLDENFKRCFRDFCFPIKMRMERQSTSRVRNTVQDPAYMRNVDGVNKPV
# How it was run: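 Guinea pig cerebellar membranes, radioligand displacement with filter-based scintillation counting, 2 h after dosing. Primary screen single concentration 25 uM in duplicate; actives retested in concentration series; loss of binding fitted versus DMSO.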
# [9] = molecular target: human Serotonin, 5-Hydroxytryptamine Receptor 6 (5HT6), HTR6 (gene 3362) (UniProt P50406); experiment: NVS_GPCR_h5HT6: NovaScreen (NVS) G Protein-Coupled Receptor Assay for human Serotonin, 5-Hydroxytryptamine Receptor 6 (5HT6) (AID 2283253)
# Chain of human Serotonin, 5-Hydroxytryptamine Receptor 6 (5HT6), HTR6 (gene 3362) (P50406 whole entry, looked up): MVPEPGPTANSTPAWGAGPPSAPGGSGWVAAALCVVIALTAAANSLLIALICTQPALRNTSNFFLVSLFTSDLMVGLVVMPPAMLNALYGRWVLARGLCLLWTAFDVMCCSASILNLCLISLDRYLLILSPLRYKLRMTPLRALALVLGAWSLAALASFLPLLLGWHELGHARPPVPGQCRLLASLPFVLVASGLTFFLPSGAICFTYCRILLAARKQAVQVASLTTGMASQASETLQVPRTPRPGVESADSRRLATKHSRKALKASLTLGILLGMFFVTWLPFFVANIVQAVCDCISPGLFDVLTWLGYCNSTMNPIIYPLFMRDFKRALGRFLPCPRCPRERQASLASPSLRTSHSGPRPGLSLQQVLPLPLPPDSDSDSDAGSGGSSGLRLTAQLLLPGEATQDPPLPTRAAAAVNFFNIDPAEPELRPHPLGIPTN
# How it was run: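 Radioligand binding to 5HT6 in HEK293-derived membranes, cell-free, 1 h after dosing; bound ligand measured by filter-based scintillation counting. Primary screen in duplicate at 25 uM; actives retested in concentration series.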
# [10] = molecular target: human Serotonin, 5-Hydroxytryptamine Receptor 7 (5HT7), HTR7 (gene 3363) (UniProt P34969); experiment: NVS_GPCR_h5HT7: NovaScreen (NVS) G Protein-Coupled Receptor Assay for human Serotonin, 5-Hydroxytryptamine Receptor 7 (5HT7) (AID 2283255);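 further: hits reduce specific radioligand binding relative to DMSO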
# Chain of human Serotonin, 5-Hydroxytryptamine Receptor 7 (5HT7), HTR7 (gene 3363) (P34969 whole entry, looked up): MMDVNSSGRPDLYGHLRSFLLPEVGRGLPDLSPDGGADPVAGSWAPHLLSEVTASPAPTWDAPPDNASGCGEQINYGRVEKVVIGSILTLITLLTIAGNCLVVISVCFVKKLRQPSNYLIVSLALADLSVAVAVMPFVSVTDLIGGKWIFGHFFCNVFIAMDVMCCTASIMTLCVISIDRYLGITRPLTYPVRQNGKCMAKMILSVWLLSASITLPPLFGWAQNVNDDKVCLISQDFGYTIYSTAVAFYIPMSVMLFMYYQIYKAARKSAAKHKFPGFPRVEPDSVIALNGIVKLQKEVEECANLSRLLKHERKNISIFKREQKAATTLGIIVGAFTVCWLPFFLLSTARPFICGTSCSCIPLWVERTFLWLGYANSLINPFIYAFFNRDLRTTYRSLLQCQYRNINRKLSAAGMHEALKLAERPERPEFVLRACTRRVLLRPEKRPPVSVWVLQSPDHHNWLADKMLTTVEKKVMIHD
# How it was run: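 Radioligand displacement on membranes from CHO cells expressing human 5HT7, 1 h incubation, filter-based scintillation counting. Primary screen used a single 25 uM concentration in duplicate; actives were followed up in concentration series.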
# [11] = molecular target: human Adrenergic, Alpha 2A Receptor (Adra2A), ADRA2A (gene 150) (UniProt P08913); experiment: NVS_GPCR_hAdra2A: NovaScreen (NVS) G Protein-Coupled Receptor Assay for human Adrenergic, Alpha 2A Receptor (Adra2A) (AID 2283257)
# Chain of human Adrenergic, Alpha 2A Receptor (Adra2A), ADRA2A (gene 150) (P08913 whole entry, looked up): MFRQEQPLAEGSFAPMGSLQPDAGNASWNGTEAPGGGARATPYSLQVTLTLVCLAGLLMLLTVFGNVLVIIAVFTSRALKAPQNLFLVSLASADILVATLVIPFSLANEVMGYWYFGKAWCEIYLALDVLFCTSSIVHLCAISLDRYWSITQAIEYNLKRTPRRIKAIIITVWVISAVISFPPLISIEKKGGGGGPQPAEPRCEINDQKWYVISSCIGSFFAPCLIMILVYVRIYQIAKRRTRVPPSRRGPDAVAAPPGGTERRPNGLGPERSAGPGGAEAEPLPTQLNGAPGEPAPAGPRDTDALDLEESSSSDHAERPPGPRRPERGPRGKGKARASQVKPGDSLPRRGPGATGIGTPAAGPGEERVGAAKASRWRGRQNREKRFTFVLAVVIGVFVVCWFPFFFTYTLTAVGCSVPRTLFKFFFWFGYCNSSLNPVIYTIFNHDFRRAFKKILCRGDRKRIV
# How it was run: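 Radioligand filter-binding was run on HT29-derived membranes, cell-free, read by scintillation counting 1 h after dosing. Primary screening was in duplicate at 25 uM, with concentration series in follow-up. Loss of signal versus DMSO indicates displacement.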
# [12] = molecular target: sheep Cyclooxygenase-1 (Cox1), PTGS1 (gene 443551) (UniProt P05979); experiment: NVS_ENZ_oCOX1: NovaScreen (NVS) Enzymatic Assay for sheep Cyclooxygenase-1 (Cox1) (AID 2283239);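 further: actives reduce cyclooxygenase activity so potencies are for inhibitors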
# Chain of sheep Cyclooxygenase-1 (Cox1), PTGS1 (gene 443551) (P05979 whole entry, looked up): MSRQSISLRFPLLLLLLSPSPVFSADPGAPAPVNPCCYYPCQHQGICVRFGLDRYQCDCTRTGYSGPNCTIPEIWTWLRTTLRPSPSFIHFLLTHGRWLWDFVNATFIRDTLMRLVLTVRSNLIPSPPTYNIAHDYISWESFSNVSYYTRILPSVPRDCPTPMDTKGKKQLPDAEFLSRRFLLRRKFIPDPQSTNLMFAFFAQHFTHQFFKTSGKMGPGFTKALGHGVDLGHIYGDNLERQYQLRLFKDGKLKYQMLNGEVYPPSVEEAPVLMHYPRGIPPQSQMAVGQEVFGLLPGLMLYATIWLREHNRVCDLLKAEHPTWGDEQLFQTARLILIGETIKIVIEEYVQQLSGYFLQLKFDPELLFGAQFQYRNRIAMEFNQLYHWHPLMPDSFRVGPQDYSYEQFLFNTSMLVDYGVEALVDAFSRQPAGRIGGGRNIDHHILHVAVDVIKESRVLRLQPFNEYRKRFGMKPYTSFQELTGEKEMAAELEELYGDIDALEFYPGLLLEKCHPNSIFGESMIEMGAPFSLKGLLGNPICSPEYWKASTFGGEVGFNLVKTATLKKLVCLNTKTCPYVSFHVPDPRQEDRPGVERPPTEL
# How it was run: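 Colorimetric enzyme readout using sheep seminal-vesicle cyclooxygenase-1, measured 0.66 h post-dosing. Single-concentration duplicates at 25 uM first, then concentration series for actives, with DMSO as baseline and plate controls.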
# [13] = molecular target: rat Monoamine Oxidase, MAO-B, Peripheral (MAOBP), Maob (gene 25750) (UniProt P19643); experiment: NVS_ENZ_rMAOBP: NovaScreen (NVS) Enzymatic Assay for rat Monoamine Oxidase, MAO-B, Peripheral (MAOBP) (AID 2283242)
# Chain of rat Monoamine Oxidase, MAO-B, Peripheral (MAOBP), Maob (gene 25750) (P19643 whole entry, looked up): as the sequence (P19643 whole entry, looked up) above
# [14] = molecular target: bovine Dopamine Receptor (DR), Non-selective Binding, DRD1 (gene 281125) (UniProt Q95136); experiment: NVS_GPCR_bDR_NonSelective: NovaScreen (NVS) G Protein-Coupled Receptor Assay for bovine Dopamine Receptor (DR), Non-selective Binding (AID 2283241)
# Chain of bovine Dopamine Receptor (DR), Non-selective Binding, DRD1 (gene 281125) (Q95136 whole entry, looked up): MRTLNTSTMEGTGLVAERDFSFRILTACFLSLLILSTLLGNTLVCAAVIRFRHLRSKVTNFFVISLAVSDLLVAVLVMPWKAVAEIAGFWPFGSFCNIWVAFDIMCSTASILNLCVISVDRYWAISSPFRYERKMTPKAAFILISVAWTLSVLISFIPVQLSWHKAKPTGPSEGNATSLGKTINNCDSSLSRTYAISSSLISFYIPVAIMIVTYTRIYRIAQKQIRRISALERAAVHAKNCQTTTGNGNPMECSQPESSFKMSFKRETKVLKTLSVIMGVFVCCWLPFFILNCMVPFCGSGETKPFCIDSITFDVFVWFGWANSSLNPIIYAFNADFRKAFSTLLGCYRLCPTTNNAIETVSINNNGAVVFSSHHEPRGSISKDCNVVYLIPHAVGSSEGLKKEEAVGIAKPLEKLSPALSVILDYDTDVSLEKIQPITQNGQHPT
# How it was run: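 Bovine striatal membranes; radioligand displacement read by filtration and scintillation counting 1 h after dosing, loss of signal vs DMSO. Screened in duplicate at 25 uM, then concentration-response for hits.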
# [15] = test system: guinea pig Leukotriene B4 Receptor (LTB4), gene 100379538; experiment: NVS_GPCR_gLTB4: NovaScreen (NVS) G Protein-Coupled Receptor Assay for guinea pig Leukotriene B4 Receptor (LTB4) (AID 2283247)
# How it was run: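 Radioligand displacement on guinea pig spleen membranes, filter-based scintillation counting 2 h after dosing. Primary duplicate single point at 25 uM; hits over threshold (e.g. 30% inhibition) run in concentration-response up to 50 uM, DMSO baseline.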
# [16] = molecular target: Adenosine receptor A1 (Bos taurus) (UniProt P28190); experiment: NVS_GPCR_bAdoR_NonSelective: NovaScreen (NVS) G Protein-Coupled Receptor Assay for bovine Adenosine Receptor (AdoR), Non-selective Binding (AID 2283244)
# Chain of Adenosine receptor A1 (Bos taurus) (P28190 whole entry, looked up): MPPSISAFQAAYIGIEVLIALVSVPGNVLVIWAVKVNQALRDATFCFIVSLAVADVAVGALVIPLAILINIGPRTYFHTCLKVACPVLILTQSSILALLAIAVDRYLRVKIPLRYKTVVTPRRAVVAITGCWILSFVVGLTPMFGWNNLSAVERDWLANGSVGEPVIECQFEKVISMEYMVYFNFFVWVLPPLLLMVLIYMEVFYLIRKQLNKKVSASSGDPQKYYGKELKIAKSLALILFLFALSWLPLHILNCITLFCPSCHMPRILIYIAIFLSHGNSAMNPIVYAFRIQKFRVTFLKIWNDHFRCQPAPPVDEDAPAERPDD
# How it was run: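 Bovine striatal membranes, radioligand displacement binding, 1 h after dosing, filter-based scintillation counting. Screened in duplicate at 25 uM, then concentration-response up to 50 uM; loss of specific binding relative to DMSO.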
# [17] = molecular target: guinea pig Leukotriene D4 Receptor (LTD4), CYSLTR1 (gene 100135514) (UniProt Q2NNR5); experiment: NVS_GPCR_gLTD4: NovaScreen (NVS) G Protein-Coupled Receptor Assay for guinea pig Leukotriene D4 Receptor (LTD4) (AID 2283248)
# Chain of guinea pig Leukotriene D4 Receptor (LTD4), CYSLTR1 (gene 100135514) (Q2NNR5 whole entry, looked up): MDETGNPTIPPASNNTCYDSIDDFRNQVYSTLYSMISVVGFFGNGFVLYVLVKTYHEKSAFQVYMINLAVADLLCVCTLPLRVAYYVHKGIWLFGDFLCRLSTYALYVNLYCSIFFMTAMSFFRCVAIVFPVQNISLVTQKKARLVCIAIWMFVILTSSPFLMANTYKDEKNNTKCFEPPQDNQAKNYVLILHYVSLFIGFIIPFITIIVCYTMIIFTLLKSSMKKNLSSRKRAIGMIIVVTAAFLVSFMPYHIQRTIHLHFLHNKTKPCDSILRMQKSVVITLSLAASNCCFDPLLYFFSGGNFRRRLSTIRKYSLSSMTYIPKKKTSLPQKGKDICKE
# How it was run: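 Radioligand displacement on guinea pig lung membranes, 1 h incubation, filtration and scintillation counting; DMSO as negative control. Duplicate 25 uM primary screen, then singleton concentration-response up to 50 uM.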
# [18] = molecular target: human Adenosine A1 Receptor (AdoRA1), ADORA1 (gene 134) (UniProt P30542); experiment: NVS_GPCR_hAdoRA1: NovaScreen (NVS) G Protein-Coupled Receptor Assay for human Adenosine A1 Receptor (AdoRA1) (AID 2283254)
# How it was run: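 Hum. cortical membranes + radioligand, cmpd 1 h; filtration, scintillation count. Readout = decrease vs DMSO. Primary 25 uM dup; hits → conc. series.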
smiles,measurement,setting,value
CC(=NC#N)N(C)Cc1ccc(Cl)nc1,AC50,[1],13.3 µM (active)
CN(C)C(=O)Nc1cccc(C(F)(F)F)c1,AC50,[1],29.7 µM (active)
same,outcome,[2],inactive
CC[C@H](C)[C@H]1O[C@]2(C=C[C@@H]1C)C[C@@H]1C[C@@H](C/C=C(\C)[C@@H](O[C@H]3C[C@H](OC)[C@@H](O[C@H]4C[C@H](OC)[C@@H](NC)[C@H](C)O4)[C@H](C)O3)[C@@H](C)/C=C/C=C3\CO[C@@H]4[C@H](O)C(C)=C[C@@H](C(=O)O1)[C@]34O)O2,outcome,[3],inactive
same,outcome,[4],inactive
same,outcome,[1],inactive
same,AC50,[5],20.6 µM (active)
same,AC50,[6],26.9 µM (active)
same,AC50,[7],7.94 µM (active)
same,AC50,[8],25 µM (active)
same,AC50,[9],13.9 µM (active)
same,AC50,[10],4.29 µM (active)
same,AC50,[11],26.8 µM (active)
CCCSP(=O)(OCC)SCCC,outcome,[12],inactive
O=c1ccc(=O)[nH][nH]1,outcome,[13],inactive
same,outcome,[7],inactive
CSc1nnc(C(C)(C)C)c(=O)n1N,AC50,[3],16.8 µM (active)
same,outcome,[13],inactive
CCCCOC(=O)c1ccccc1C(=O)O,outcome,[12],inactive
same,outcome,[14],inactive
CC1(C(=O)Nc2ccc(O)c(Cl)c2Cl)CCCCC1,outcome,[1],inactive
CC(C1CC1)C(O)(Cn1cncn1)c1ccc(Cl)cc1 (configuration not stated),outcome,[13],inactive
Nc1nc(N)nc(NC2CC2)n1,outcome,[13],inactive
Nc1c(Cl)cc([N+](=O)[O-])cc1Cl,AC50,[3],15.3 µM (active)
same,AC50,[13],39.8 µM (active)
same,AC50,[1],15.6 µM (active)
CCOP(=S)(OCC)Oc1ccc([N+](=O)[O-])cc1,outcome,[14],inactive
same,AC50,[15],7.9 µM (active)
Cc1nn(-c2cc(NS(C)(=O)=O)c(Cl)cc2Cl)c(=O)n1C(F)F,outcome,[13],inactive
S=C1NCCN1,outcome,[13],inactive
COP(=O)(OC)OC(Br)C(Cl)(Cl)Br (configuration not stated),outcome,[3],inactive
same,AC50,[16],25 µM (active)
same,outcome,[5],inactive
same,AC50,[17],0.00229 µM (active)
same,AC50,[8],33.3 µM (active)
same,AC50,[9],9.88 µM (active)
C[Si](Cn1cncn1)(c1ccc(F)cc1)c1ccc(F)cc1,AC50,[1],34 µM (active)
same,AC50,[7],7.85 µM (active)
same,AC50,[8],25 µM (active)
same,AC50,[10],16.6 µM (active)
CON=C(C(=O)OC)c1ccccc1CON=C(C)c1cccc(C(F)(F)F)c1,outcome,[4],inactive
FC(F)C(F)(F)OCC(Cn1cncn1)c1ccc(Cl)cc1Cl (configuration not stated),outcome,[13],inactive
same,outcome,[8],inactive
same,AC50,[18],25 µM (active)
CSC1=N[C@@](C)(c2ccccc2)C(=O)N1Nc1ccccc1,outcome,[3],inactive
CCc1cccc(C)c1N(C(=O)CCl)C(C)COC (configuration not stated),outcome,[1],inactive
same,AC50,[8],16.2 µM (active)
